Source: PubChem BioAssay (NCATS)
Results filed as inconclusive are left out. Calls of active or inactive are those of the source. Calls follow the shape of the dose curve; as a rule, active = well fitted inhibition curve with a large enough effect; inconclusive = small, poorly fitted or top-dose-only effect; inactive = flat fitted curve, though single readings scatter.

Legend:
Assay in all cases: qHTS profiling for inhibitors of Plasmodium falciparum proliferation (AID 504749); also: nearly all actives have a fitted effect of over 60% in size
Settings in all cases: P. falciparum in erythrocytes, SYBR Green DNA, 72 h
CP194 = system: CP194
Procedure, shortened: (§1)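 Quantitative HTS: compounds pinned into medium, infected erythrocytes added (0.3% parasitemia, 2.5% hematocrit), 72 h culture at 37 C under 5% CO2. Saponin/Triton lysis with SYBR Green I, overnight RT, then fluorescence read.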

CP201 = system: CP201
Procedure, shortened: as §1

CP203 = system: CP203
Procedure, shortened: as §1

CP211 = system: CP211
Procedure, shortened: as §1

CP215 = system: CP215
Procedure, shortened: as §1

CP217 = system: CP217
Procedure, shortened: as §1

CP237 = system: CP237
Procedure, shortened: as §1

CP238 = system: CP238
Procedure, shortened: as §1

CP247 = system: CP247
Procedure, shortened: as §1

CP250 = system: CP250
Procedure, shortened: as §1

CP252 = system: CP252
Procedure, shortened: as §1

CP256 = system: CP256
Procedure, shortened: as §1

CP260 = system: CP260
Procedure, shortened: as §1

CP262 = system: CP262
Procedure, shortened: as §1

CP265 = system: CP265
Procedure, shortened: as §1

CP266 = system: CP266
Procedure, shortened: as §1

CP268 = system: CP268
Procedure, shortened: as §1

CP269 = system: CP269
Procedure, shortened: as §1

CP286 = system: CP286
Procedure, shortened: as §1

CP291 = system: CP291
Procedure, shortened: as §1

Measured: Potency
Potency is read from the fitted curve at half-maximal effect.

CC[C@]1(O)CC2CN(CCc3c([nH]c4ccccc34)[C@@](C(=O)OC)(c3cc4c(cc3OC)N(C)[C@H]3[C@@](O)(C(=O)OC)[C@H](OC(C)=O)[C@]5(CC)C=CCN6CC[C@]43[C@@H]65)C2)C1 (stereo partly drawn)
active: CP194 3010 nM | CP201 4780 nM | CP203 4260 nM | CP211 1510 nM | CP215 2130 nM | CP217 3980 nM | CP237 158 nM | CP238 3160 nM | CP247 355 nM | CP250 3550 nM | CP252 3550 nM | CP256 2510 nM | CP260 158 nM | CP262 1070 nM | CP265 3980 nM | CP266 3790 nM | CP268 6750 nM | CP269 1900 nM | CP286 158 nM | CP291 1900 nM

CC(=O)O[C@H]1C(=O)[C@@]2(C)[C@H]([C@H](OC(=O)c3ccccc3)[C@]3(O)C[C@H](OC(=O)[C@H](O)[C@@H](NC(=O)c4ccccc4)c4ccccc4)C(C)=C1C3(C)C)[C@]1(OC(C)=O)CO[C@@H]1C[C@@H]2O
active: CP194 675 nM | CP201 953 nM | CP203 849 nM | CP211 478 nM | CP215 1350 nM | CP217 562 nM | CP237 708 nM | CP238 251 nM | CP247 355 nM | CP250 708 nM | CP252 178 nM | CP256 282 nM | CP260 355 nM | CP262 953 nM | CP265 891 nM | CP269 536 nM | CP286 178 nM | CP291 478 nM
